Bioassay records from PubChem.
ER stress surv = ER stress cell death inhibition; CSM14.1 thapsigargin ER stress survival, ATP luminescence; 48,000 tested, 0.33% active; AID 1010; relative survival (cellular ATP), % at 15 µg/mL (by protocol);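 active = survival measured by cellular ATP above 50% at 15 µg/ml in the first screen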;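 note: cell death triggered by about 15 µM thapsigargin; ATP read 24 h after thapsigargin was added; plate controls were thapsigargin with DMSO for no effect and DMSO without thapsigargin for full effect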
Active calls of the source: *. Many of the other results were omitted from the sample, so hits are more common in it than they were.

SMILES	ER stress surv
CCOc1ccc(C2Nc3ccccc3NC3=C2C(=O)CC(c2ccc(OC)cc2)C3)cc1OC (stereo not drawn)	5
O=C(NCc1ccncc1)C(=O)Nc1nccs1	8
Cc1cc(C(=O)NC2CCSC2=O)ccc1[N+](=O)[O-] (stereo not drawn)	1
COc1ccc(CCN=CC2=C(O)CC(C)(C)CC2=O)cc1OC	9
CCOC(=O)C(=CNc1ccc(OCc2ccccc2)cc1)C(=O)OCC	-1
CCOC(=O)c1cccc(NC(=O)c2c(-c3ccccc3Cl)noc2C)c1	9
Cc1ccc(N(Cc2ccc(C(=O)N/N=C/c3cc(Br)c(C)o3)cc2)S(C)(=O)=O)cc1C	80*
CC1(C)CC(NC(=O)CNC2CCCCC2)CC(C)(C)N1	15
COc1ccccc1C1Nc2ccc(C(=O)c3ccccc3)cc2NC2=C1C(=O)CCC2 (stereo not drawn)	10
COc1c([N+](=O)[O-])cc2c(C)c(Br)c(=O)oc2c1OC	9
CC1CCOP(=O)(C(Nc2ccc(C(C)C)cc2)c2ccc([N+](=O)[O-])cc2)O1 (stereo not drawn)	3
COc1ccc(OC)c(CN2CCN(C(=O)c3ccc(OC)c(OC)c3)CC2)c1	-5
O=C(CSc1nc2ccccc2s1)c1ccc(Cl)cc1Cl	4
CCOc1ccc(Nc2nc(-c3c(C)nc4sccn34)cs2)cc1	93*
CCOc1ccccc1CN(CCc1ccc2c(c1)OCO2)Cc1ccncc1	103*
Cc1cc(OCCCCCn2ccnc2)cc(C)c1Cl	37
COc1ccc(CN2CCN(C(=O)c3ccccc3OC)CC2)cc1OCc1ccccc1	17
CCOc1ccc(N(CC(=O)Nc2ccc3c(c2)OCO3)S(C)(=O)=O)cc1	3
COc1ccc(C2Nc3ccccc3NC3=C2C(=O)CC(C)(C)C3)cc1COc1ccc(F)cc1 (stereo not drawn)	61*
CCOc1ccc(-c2nnc(-c3ccc4c(c3)OCO4)o2)cc1	8
CC1C2C=CC(C1C(=O)N(C=O)c1cccc([N+](=O)[O-])c1)C2C1=CCCC1 (stereo not drawn)	-5
COc1ccc(C2CC(=O)C3=C(C2)Nc2ccccc2NC3c2ccc(C(F)(F)F)cc2)cc1 (stereo not drawn)	2
COCC(=O)Nc1cc(Cl)ccc1C	4
CCOc1ccccc1N1CCN(C(=O)c2cccc(Cl)c2)CC1	11
Cc1cc(C(C)(C)C)cc(C)c1NC(=O)C(F)(F)F	1
SMILES	ER stress surv
COc1ccc(C2CC(=O)C3=C(C2)Nc2ccccc2NC3c2cc(Br)ccc2OC)cc1OC (stereo not drawn)	112*
O=C(c1ccc(Cl)cc1)N1CCN(c2cccc(Cl)c2)CC1	-4
O=C(Nc1ccc(O)c(-c2nc3ccccc3s2)c1)c1cc([N+](=O)[O-])ccc1Cl	60*
CCC(=O)c1ccc(OC(=O)c2cccc(C)c2)cc1	2
O=C1CC(c2ccc(Cl)cc2)CC2=C1C(c1ccccc1F)Nc1ccccc1N2 (stereo not drawn)	6
O=C(c1ccc(Cl)cc1)N1N=C(c2ccc([N+](=O)[O-])cc2)CC1(O)C(F)(F)F (stereo not drawn)	8
Cc1cccc(C)c1-n1c(C)cc(/C=N/NC(=O)c2ccncc2)c1C	5
Cc1cc2nc(-c3cc(NC(=O)c4ccco4)ccc3Cl)oc2cc1C	27
O=C1S/C(=C/c2ccccc2)C(=O)N1CNc1ccccc1F	2
CCCCC(C(C)=O)C(=O)Nc1ccc(C)cc1 (stereo not drawn)	4
CC1=C(C(=O)OCC2CCCO2)C(c2ccc(F)cc2)C2=C(CCCC2=O)N1 (stereo not drawn)	3
O=C1CC(c2ccc(Cl)cc2)CC2=C1C(c1cccs1)Nc1ccccc1N2 (stereo not drawn)	68*
COc1ccc(C(=O)N2CCN(Cc3cccc(F)c3)CC2)cc1	5
COc1ccc(C2CC(=O)C3=C(C2)Nc2ccccc2NC3c2ccccc2Br)cc1OC (stereo not drawn)	5
COc1ccc2ccccc2c1-c1nnc2ccc(C(F)(F)F)cn12	60*
Cc1ccc(C2Nc3ccccc3NC3=C2C(=O)CC(c2ccccc2)C3)cc1 (stereo not drawn)	49
Cn1c(=O)c(C2=NS(=O)(=O)c3ccccc3N2)c(O)c2ccccc21	2
Cc1ccnc(NC(=O)CSc2nc3ccccc3[nH]2)c1	-1
COc1ccc(CC(=O)N(C)CC(OC)OC)cc1	5
COc1ccc(C(=O)Nc2ccc(Cc3ccncc3)cc2)cc1[N+](=O)[O-]	3
COc1ccc(CC(=O)NCC2(c3ccccc3)CCCC2)cc1OC	6
c1ccc2cc(OCCOCCOc3ncnc4ccccc34)ccc2c1	3
O=C(c1cccc(F)c1)N1CCN(Cc2cccc(Oc3ccccc3)c2)CC1	60*
CCOc1ccccc1N1CCN(C(=O)c2sc3ccccc3c2Cl)CC1	125*
Cc1ccc(-c2csc(N)c2C(=O)OC(C)C)cc1C	0
SMILES	ER stress surv
CCCCC1(C(=O)O)CC(C)=C(C)CC1C(=O)O (stereo not drawn)	9
O=C1CC(c2ccc(Cl)cc2)CC2=C1C(c1ccccc1[N+](=O)[O-])Nc1ccccc1N2 (stereo not drawn)	26
COc1cccc(C2=NN(C(=O)c3ccc(C(C)(C)C)cc3)C(O)(C(F)(F)F)C2)c1 (stereo not drawn)	1
O=C(CC1SC(=Nc2ccccc2)N(c2ccccc2)C1=O)Nc1ccccc1C(F)(F)F (stereo not drawn)	65*
COc1cc(OC)c(C2N(Cc3ccccc3)CCN2Cc2ccccc2)cc1Br	-9
COc1ccc(OCCSc2nnnn2-c2ccccc2)cc1	5
COc1cc(/C=C2/C(=O)NC(=O)N(C)C2=O)cc(Cl)c1O	10
CCCCOc1ccc(C=O)cc1OCC	10
O=C(COc1ccc(Cl)cc1)NNC(=O)c1ccc([N+](=O)[O-])cc1Cl	10
Cc1ccc(C(=O)N2CCN(Cc3ccccc3)CC2)cc1	1
O=C(c1cccc(C(=O)N2CCN(c3cccc(Cl)c3)CC2)c1)N1CCN(c2cccc(Cl)c2)CC1	99*
O=C(CSc1nnc(-c2cccs2)n1-c1ccccc1)c1ccccc1	3
O=C(Nc1ccc(Cl)c(Cl)c1)c1cccc2ccccc12	3
O=C(c1cccc(F)c1)N1CCN(Cc2cccc(F)c2)CC1	6
COc1ccc(C2CC(=O)C3=C(C2)Nc2ccccc2NC3c2cccc3ccccc23)cc1OC (stereo not drawn)	-1
COc1ccc(OC)c(CN2CCN(C(=O)c3ccc(-c4ccccc4)cc3)CC2)c1	104*
CCOc1ccccc1CN(CCc1ccc2c(c1)OCO2)Cc1cc(OC)ccc1OC	3
